Source: PubChem BioAssay AID1159580 (chemical genetic matrix, 2015)
Where “and” joins values, the source holds several entries; their conditions need not be identical. Identical values can stand only once. The whole screen tested about 5,500 compounds, of which about 2,000 (36%) were called active. Another 18% or so got no clear call; they are omitted. No stated cut-off is given here; in the data, active means normalized growth mostly below about 0.91 (no sharp cut-off); inconclusive means no clear call, values can overlap the other calls; inactive means mostly above about 0.92. Some of the results follow.

Experiment: chemical genetic growth profiling, strain panel (AID 1159580);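 further: tested at 20 µM; growth read once vehicle control cultures reached saturation at 30 °C; 1 = growth at the plate median or of vehicle wells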
Conditions: S. cerevisiae deletion strains, growth OD

Measured: normalized growth

CO/N=C(\C(=O)NC1C(=O)N2C(C(=O)O)=C(COC(N)=O)CSC12)c1ccco1 (stereo unspecified)
0.0514 (active) and 1.05 (inactive): locus YHR030C, strain SLT2, stronger effect = lower value
active: locus YBR021W, strain FUR4, stronger effect = lower value 0.0938 | locus YBR229C, strain ROT2, stronger effect = lower value 0.0259 | locus YCL029C, strain bik1, stronger effect = lower value 0.0647 | locus YDL035C, strain GPR1, stronger effect = lower value 0.0509 | locus YDL074C, strain BRE1, stronger effect = lower value 0.0872 | locus YDL101C, strain DUN1, stronger effect = lower value 0.0518 | locus YDL185W, strain tfp1, stronger effect = lower value 0.0709 | locus YDL192W, strain arf1, stronger effect = lower value 0.0602 | locus YDR101C, strain arx1, stronger effect = lower value 0.0636 | locus YDR162C, strain NBP2, stronger effect = lower value 0.0497 | locus YDR318W, strain mcm21, stronger effect = lower value 0.062 | locus YDR388W, stronger effect = lower value 0.0594 | locus YDR502C, strain sam2, stronger effect = lower value 0.057 | locus YEL061C, strain CIN8, stronger effect = lower value 0.0491 | locus YER110C, stronger effect = lower value 0.0738 | locus YER155C, strain BEM2, stronger effect = lower value 0.0713 | locus YER167W, strain BCK2, stronger effect = lower value 0.0538 | locus YGL078C, strain dbp3, stronger effect = lower value 0.387 | locus YGL086W, strain mad1, stronger effect = lower value 0.0523 | locus YGL248W, strain PDE1, stronger effect = lower value 0.0434 | locus YGR135W, strain pre9, stronger effect = lower value 0.0617 | locus YGR252W, strain gcn5, stronger effect = lower value 0.126 | locus YHR079C, strain IRE1 (second series), stronger effect = lower value 0.0616 | locus YHR094C, strain hxt1, stronger effect = lower value 0.0582 | locus YHR129C, strain ARP1, stronger effect = lower value 0.056 | locus YHR200W, strain rpn10, stronger effect = lower value 0.0599 | locus YIL066C, strain RNR3, stronger effect = lower value 0.0444 | locus YIL073C, strain SPO22, stronger effect = lower value 0.121 | locus YIL125W, strain kgd1, stronger effect = lower value 0.161 | locus YIR030C, strain dcg1, stronger effect = lower value 0.0751 | locus YJL134W, strain LCB3, stronger effect = lower value 0.0455 | locus YJL168C, strain set2, stronger effect = lower value 0.0569 | locus YJL187C, strain SWE1 (second series), stronger effect = lower value 0.0486 | locus YJR043C, strain POL32, stronger effect = lower value 0.0695
0.0608 (active) and 1.03 (inactive): locus YJL095W, strain BCK1, stronger effect = lower value
inactive: locus YAL021C, strain ccr4, stronger effect = lower value 0.988 | locus YAL026C, strain drs2, stronger effect = lower value 0.984 | locus YAL030W, strain snc1, stronger effect = lower value 0.977 | locus YBL061C, strain skt5, stronger effect = lower value 0.967 | locus YBR009C, strain hhf1, stronger effect = lower value 0.985 | locus YBR023C, strain chs3, stronger effect = lower value 0.964 | locus YBR171W, strain sec66, stronger effect = lower value 0.958 | locus YBR231C, strain swc5, stronger effect = lower value 0.971 | locus YBR279W, strain paf1, stronger effect = lower value 0.975 | locus YCL011C, strain gbp2, stronger effect = lower value 0.968 | locus YCL016C, strain dcc1, stronger effect = lower value 0.969 | locus YCL061C, strain MRC1, stronger effect = lower value 0.969 | locus YCL069W, strain vba3, stronger effect = lower value 0.977 | locus YCR088W, strain abp1, stronger effect = lower value 0.975 | locus YDL005C, strain med2, stronger effect = lower value 0.969 | locus YDL040C, strain nat1, stronger effect = lower value 0.981 | locus YDR001C, strain nth1, stronger effect = lower value 0.976 | locus YDR069C, strain doa4, stronger effect = lower value 0.988 | locus YDR137W, strain rgp1, stronger effect = lower value 0.945 | locus YDR159W, strain sac3, stronger effect = lower value 0.99 | locus YDR195W, strain ref2 1 | locus YDR297W, strain sur2, stronger effect = lower value 0.972 | locus YDR334W, strain swr1, stronger effect = lower value 0.966 | locus YDR335W, strain msn5, stronger effect = lower value 0.975 | locus YDR392W, strain spt3, stronger effect = lower value 0.894 | locus YEL003W, strain gim4, stronger effect = lower value 0.997 | locus YEL037C, strain rad23, stronger effect = lower value 0.967 | locus YEL061C, strain CIN8 (second series), stronger effect = lower value 0.976 | locus YER015W, strain faa2, stronger effect = lower value 0.968 | locus YER016W, strain bim1, stronger effect = lower value 0.992 | locus YER111C, strain swi4, stronger effect = lower value 0.976 | locus YER155C, strain BEM2 (second series), stronger effect = lower value 0.969 | locus YFR010W, strain ubp6, stronger effect = lower value 0.966 | locus YGL167C, strain pmr1, stronger effect = lower value 0.96 | locus YGL173C, strain kem1, stronger effect = lower value 0.969 | locus YGL227W, strain vid30, stronger effect = lower value 0.978 | locus YGL240W, strain doc1, stronger effect = lower value 0.989 | locus YGL253W, strain hxk2, stronger effect = lower value 0.99 | locus YHR013C, strain ard1, stronger effect = lower value 0.964 | locus YHR027C, strain rpn1, stronger effect = lower value 0.978 | locus YHR079C, strain IRE1, stronger effect = lower value 1.08 | locus YHR142W, strain chs7, stronger effect = lower value 0.926 | locus YJL092W, strain hpr5, stronger effect = lower value 0.98 | locus YJL095W, strain BCK1 (second series), stronger effect = lower value 0.98 | locus YJL115W, strain asf1, stronger effect = lower value 0.983 | locus YJL129C, strain trk1, stronger effect = lower value 0.971 | locus YJL154C, strain vps35, stronger effect = lower value 0.971 | locus YJL164C, strain tpk1, stronger effect = lower value 0.977 | locus YJL166W, strain qcr8, stronger effect = lower value 0.962 | locus YJL187C, strain SWE1, stronger effect = lower value 0.971
